Laboratory results taken from PubChem BioAssay (Tox21).
“And” between values parts separate entries of the source, which are not always exact repeats. Equal entries are not always repeated. Records with an inconclusive call do not appear. Entries that show only a call come without a potency. More than one record can exist for a structure, and the calls need not agree. The source made the active and inactive calls. Unless noted, the call rests on the fitted dose curve; in most records, active means well fitted curve in the direction sought with a large enough effect in the repeat runs; inconclusive means weak or mixed curves; inactive means no such curve, though single readings can be large; an effect the other way counts as inactive or inconclusive.

Tests used:
[1] = qHTS assay to identify small molecule antagonists of the estrogen related receptor (ERR) signaling pathway from Tox21 library - cell viability counter screen (AID 1224834); further: nearly all actives have a fitted effect of over 30% in size; further: potency means the concentration at half of the fitted maximal effect
How it was run: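 After 17.5 h of compound exposure at 37 C, ERR cells are incubated with CellTiter-Fluor for 30 min and fluorescence intensity serves as the viability measure.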

[2] = molecular target: Luciferin 4-monooxygenase (Photinus pyralis) (UniProt P08659); assay: qHTS assay to identify small molecule inhibitors of firefly luciferase (AID 1224835); further: series mostly up to about 120 µM; nearly all actives have a fitted effect of over 25% in size
How it was run: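 Quantitative HTS format; KM concentrations of both substrates. Purified P. pyralis FLuc activity quantified from luminescence images.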

[3] = qHTS assay to identify small molecule agonists of the constitutive androstane receptor (CAR) signaling pathway - cell viability counter screen (AID 1224836); further: series mostly up to about 92 µM; nearly all actives have a fitted effect of over 45% in size
How it was run: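 Using CellTiter-Fluor, viability of HepG2 cells harbouring hCAR and CYP2B6-2.2kb was measured following 23 h incubation with a 15-concentration compound series plus PK11195 (0.75 uM final).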

[4] = qHTS assay to identify small molecule antagonists of the constitutive androstane receptor (CAR) signaling pathway - cell viability counter screen (AID 1224837); further: nearly all actives have a fitted effect of over 45% in size; further: potency means the concentration at half of the fitted maximal effect
How it was run: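 Counter screen run in HepG2-CYP2B6-hCAR cells: 4 hr settle, compound titration (15 concentrations) with 50 nM CITCO, 23 hr at 37 C/5% CO2, CellTiter-Fluor fluorescence.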

[5] = qHTS assay to identify small molecule antagonists of the estrogen related receptor signaling pathway with the pleiotropic PPARgamma coactivator (PGC) from Tox21 10K library - cell viability counter screen (AID 1224840; active means well fitted cell-killing curve with a large enough effect in the repeat runs, not every such curve was filed as active; further: nearly all actives have a fitted effect of over 40% in size; further: potency means the concentration at half of the fitted maximal effect)
How it was run: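 Following seeding of 2,000 PGC/ERR cells/well and 6 hours' incubation, test compounds were delivered in DMSO. The plates then sat 17.5 hours at 37 C before a fluorogenic live-cell protease reagent (CellTiter-Fluor) was read after 30 min.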

[6] = molecular target: Thyrotropin receptor (Homo sapiens) (UniProt P16473); assay: qHTS assay to identify small molecule agonists of the thyroid stimulating hormone receptor (TSHR) signaling pathway (AID 1224843; calls by dose curve; further: nearly all actives have a fitted effect of over 45% in size)
How it was run: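 TSHR-expressing HEK293 cells (800 per well) were exposed to compounds for 30 min at room temperature. cAMP was then detected by HTRF competition with cAMP-d2 and anti-cAMP cryptate, read after 1 h at room temperature. Fifteen concentrations, triplicate.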

[7] = molecular target: Nuclear receptor subfamily 1 group I member 3 (Homo sapiens) (UniProt Q14994); assay: qHTS assay to identify small molecule antagonists of the constitutive androstane receptor (CAR) signaling pathway (AID 1224838);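 further: HepG2 cells stably expressing hCAR with CYP2B6 luciferase reporter stimulated by CITCO; nearly all actives have a fitted effect of over 40% in size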
How it was run: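 Cell line: HepG2 double-stable for hCAR and CYP2B6-2.2kb reporter. Agonist: CITCO, 50 nM final. Compounds: 15 concentrations, 24 h, 37 C. Detection: ONE-Glo luminescence.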

[8] = molecular target: Nuclear receptor subfamily 1 group I member 3 (Homo sapiens) (UniProt Q14994); assay: qHTS assay to identify small molecule agonists of the constitutive androstane receptor (CAR) signaling pathway (AID 1224839);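 further: HepG2 cells stably carrying human CAR and a CYP2B6 luciferase reporter; series mostly up to about 92 µM; nearly all actives have a fitted effect of over 15% in size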
How it was run: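 Double-stable HepG2 cells (hCAR, CYP2B6-2.2kb) seeded 4 h before compound addition. Exposure 24 h with 0.75 uM PK11195 final. Luciferase detected by ONE-Glo.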

[9] = qHTS assay to identify small molecule antagonists of the estrogen related receptor signaling pathway with the pleiotropic PPARgamma coactivator (PGC) from Tox21 10K library (AID 1224841; call rule not given here; further: actives are mostly falling curves and most rising ones were filed inactive; nearly all actives have a fitted effect of over 50% in size; further: potency means the concentration at half of the fitted maximal effect)
How it was run: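 qHTS antagonist format: PGC/ERR cells, 2k/well, compound in DMSO by pin transfer after 6 h attachment, 18 h treatment at 37 C, One-Glo luminescence read at 30 min.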

[10] = qHTS assay to identify small molecule agonists of the estrogen related receptor signaling pathway with the pleiotropic PPARgamma coactivator (PGC) from Tox21 10K library (AID 1224842); further: nearly all actives have a fitted effect of over 15% in size
How it was run: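 PGC/ERR reporter cells (NTP line) were seeded 2,000 per well, rested 6 h at 37 C/5% CO2, then pin-dosed with compounds in DMSO for 18 h at 37 C; luciferase read by One-Glo luminescence after 30 min at room temperature.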

Luciferin 4-monooxygenase (Photinus pyralis), sequence (P08659 whole entry, looked up): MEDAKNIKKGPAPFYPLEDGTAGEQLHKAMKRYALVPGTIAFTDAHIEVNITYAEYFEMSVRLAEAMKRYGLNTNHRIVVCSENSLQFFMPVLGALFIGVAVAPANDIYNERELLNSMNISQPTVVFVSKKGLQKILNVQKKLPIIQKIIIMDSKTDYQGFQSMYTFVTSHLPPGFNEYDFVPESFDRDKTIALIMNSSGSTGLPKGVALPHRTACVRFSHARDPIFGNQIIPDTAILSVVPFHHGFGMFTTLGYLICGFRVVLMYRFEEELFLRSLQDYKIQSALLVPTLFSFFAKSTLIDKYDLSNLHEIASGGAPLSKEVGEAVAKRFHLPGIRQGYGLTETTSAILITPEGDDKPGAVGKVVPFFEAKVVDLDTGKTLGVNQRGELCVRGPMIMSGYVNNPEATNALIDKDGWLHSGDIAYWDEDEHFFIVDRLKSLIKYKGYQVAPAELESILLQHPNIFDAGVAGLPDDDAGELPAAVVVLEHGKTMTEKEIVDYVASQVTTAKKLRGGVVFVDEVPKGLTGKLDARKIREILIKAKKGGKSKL
Thyrotropin receptor (Homo sapiens), sequence (P16473 whole entry, looked up): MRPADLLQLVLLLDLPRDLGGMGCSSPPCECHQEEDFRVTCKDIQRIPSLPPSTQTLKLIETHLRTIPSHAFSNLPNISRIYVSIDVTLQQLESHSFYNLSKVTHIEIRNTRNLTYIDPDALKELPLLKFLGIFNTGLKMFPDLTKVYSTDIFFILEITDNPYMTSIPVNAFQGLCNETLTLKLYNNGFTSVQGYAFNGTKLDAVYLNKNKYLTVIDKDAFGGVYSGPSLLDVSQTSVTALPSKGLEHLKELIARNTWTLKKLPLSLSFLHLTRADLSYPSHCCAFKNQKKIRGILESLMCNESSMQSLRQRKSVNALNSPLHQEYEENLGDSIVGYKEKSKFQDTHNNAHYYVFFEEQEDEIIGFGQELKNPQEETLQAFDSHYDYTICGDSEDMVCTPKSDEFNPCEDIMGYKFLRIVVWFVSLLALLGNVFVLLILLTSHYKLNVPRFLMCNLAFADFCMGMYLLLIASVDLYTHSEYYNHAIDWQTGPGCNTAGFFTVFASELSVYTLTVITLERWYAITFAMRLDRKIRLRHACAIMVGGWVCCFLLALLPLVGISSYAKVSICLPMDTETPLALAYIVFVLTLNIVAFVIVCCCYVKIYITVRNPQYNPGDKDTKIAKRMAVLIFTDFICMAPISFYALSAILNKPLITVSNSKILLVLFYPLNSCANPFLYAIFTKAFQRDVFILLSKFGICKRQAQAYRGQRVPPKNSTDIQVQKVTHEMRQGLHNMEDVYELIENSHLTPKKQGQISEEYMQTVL
Nuclear receptor subfamily 1 group I member 3 (Homo sapiens), sequence (Q14994 whole entry, looked up): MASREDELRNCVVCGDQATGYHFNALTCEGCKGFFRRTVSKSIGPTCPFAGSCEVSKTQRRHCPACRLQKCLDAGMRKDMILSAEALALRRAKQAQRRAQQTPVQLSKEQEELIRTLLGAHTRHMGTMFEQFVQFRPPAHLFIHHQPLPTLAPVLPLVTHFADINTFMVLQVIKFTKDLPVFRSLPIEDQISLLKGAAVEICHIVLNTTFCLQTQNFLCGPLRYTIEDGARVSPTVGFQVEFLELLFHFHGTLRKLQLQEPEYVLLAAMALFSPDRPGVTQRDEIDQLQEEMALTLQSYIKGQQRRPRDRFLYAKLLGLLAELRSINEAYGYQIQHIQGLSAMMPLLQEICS

Compound	Potency [1]	Potency [2]	Potency [3]	Potency [4]	Potency [5]	outcome [6]	outcome [7]	Potency [8]	Potency [9]	outcome [10]
CCOC(=O)n1ccn(C)c1=S	inactive	inactive	inactive	inactive	inactive	inactive	–	–	–	–
N#Cc1ccccc1	inactive	inactive	–	inactive	inactive	inactive	inactive	inactive	inactive	inactive
CCCCCCCCCCO	inactive	inactive	inactive	inactive	inactive	inactive	–	–	–	–
CCCCCCCC=O	inactive	inactive	inactive	inactive	inactive	–	–	–	–	–
C=C(C)CNCC	inactive	inactive	inactive	inactive	inactive	inactive	–	–	inactive	inactive
CC(=O)CCC=C(C)C	inactive	inactive	inactive	inactive	inactive	inactive	–	–	inactive	inactive
CN(C)c1ccc(Cc2ccc(N(C)C)cc2)cc1	inactive	inactive	inactive	inactive	inactive	–	–	–	inactive	inactive
O=C1CCCC1	inactive	inactive	inactive	inactive	inactive	–	–	–	inactive	inactive
COc1ccccc1OCC(O)CO (centres undefined)	inactive	inactive	inactive	inactive	inactive	inactive	–	–	–	–
CC1(C)CC(N)CC(C)(CN)C1 (centres undefined)	inactive	inactive	inactive	inactive	inactive	inactive	–	–	–	–
CCO[Si](CCCN)(OCC)OCC	inactive	inactive	–	inactive	inactive	inactive	inactive	inactive	inactive	inactive
CC(C)c1cccc(C(C)C)c1	inactive	inactive	inactive	inactive	inactive	inactive	–	–	inactive	inactive
COCCCN	inactive	inactive	inactive	inactive	inactive	inactive	–	inactive	–	–
Cc1ccc(S(=O)(=O)N=C=O)cc1	inactive	inactive	inactive	inactive	inactive	inactive	–	–	inactive	inactive
Cc1ccc([N+](=O)[O-])cc1S(=O)(=O)O	inactive	inactive	inactive	inactive	inactive	inactive	–	–	inactive	inactive
C=CC[N+](C)(C)CC=C	inactive	inactive	inactive	inactive	inactive	inactive	–	–	–	–
CC(CCO)CC(C)(C)C (centres undefined)	inactive	inactive	inactive	inactive	inactive	inactive	–	–	–	–
CCO[Si](CCC#N)(OCC)OCC	inactive	inactive	inactive	inactive	inactive	–	–	–	–	–
Brc1ccc(Br)c(Br)c1	inactive	inactive	inactive	inactive	inactive	inactive	–	–	–	–
COc1ccc(N)c(C)c1	inactive	inactive	inactive	inactive	inactive	inactive	–	inactive	–	–
COc1ccc(OC)cc1	inactive	inactive	–	inactive	inactive	inactive	inactive	inactive	inactive	inactive
CCNc1cccc(C)c1	inactive	inactive	–	inactive	inactive	inactive	inactive	inactive	inactive	inactive
CCc1ccccc1CC	inactive	inactive	inactive	inactive	inactive	inactive	–	–	inactive	inactive
C[C@]12CC[C@@H]3c4ccc(O)cc4CC[C@H]3[C@@H]1C[C@@H](O)[C@@H]2O	inactive	inactive	inactive	inactive	inactive	inactive	–	–	–	–
Nc1ccc(Cl)c(N)c1	–	inactive	inactive	inactive	inactive	inactive	–	–	–	–
O=S(=O)(O)c1ccc(N=Nc2c(O)ccc3cc(S(=O)(=O)O)ccc23)cc1	30.8 µM (active) and 54.5 µM (active)	–	–	54.7 µM (active) and 27.3 µM (active)	48.6 µM (active)	–	–	inactive	27.4 µM (active) and inactive	inactive
CNC(=S)N(C)C	inactive	inactive	–	inactive	inactive	–	–	inactive	–	–
NCCCCCCN	inactive	inactive	–	inactive	inactive	inactive	–	–	inactive	inactive
CC(C)=CCl	inactive	inactive	–	inactive	inactive	inactive	–	inactive	–	–
